# Screens from PubChem.
# A selection: hits, their analogues and other compounds. The true share with any hit is near 27%.
# CYP2C19 inh: blocks human cytochrome P450 2C19; P33261; CYP2C19 Supersomes, luciferin-H EGE luminescence, 30 min; inhibition, % at 5 µM; 21% of 96,000 active;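 active = CYP2C19 inhibition above a set limit at 5 µM in the primary screen, cut at about 50% in these data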;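 also: plate controls were negative control wells for no effect and 2.5 mM tranylcypromine positive control for full effect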
# CYP2C9 inhib: inhibitors of human CYP2C9 | P11712 | CYP2C9 Supersomes, luciferin-H conversion, luminescence | inhibition, % at 5 µM | 20% of 96,000 active;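 active = blocking of liver enzyme CYP2C9 beyond about 50% at 5 µM, limit read from the data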
# CYP2C19 act: increases human CYP2C19 enzyme activity; 96,000 tested, under 10 active; activation factor at 5 µM; P33261; recombinant CYP2C19, luciferin-H EGE luminescence; active compounds read high; 0 = fully inhibited enzyme, 1 = untreated enzyme;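 active = activation factor of at least 2 at 5 µM in the primary screen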;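 also: 0 = wells with 2.5 mM tranylcypromine and 1 = vehicle-only wells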
# CYP2C9 activ: activators of human CYP2C9 | recombinant CYP2C9, luciferin-H conversion, luminescence; active compounds read high; factor 1 = untreated enzyme, 0 = blocked | activation factor at 5 µM | 1.4% of 96,000 active;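 active = activation factor of 2 or more for CYP2C9 at a 5 µM dose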;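 also: 0 = sulfaphenazole-blocked wells and 1 = vehicle-only wells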
# Cav32 inh: human Cav3.2 channel inhibition, primary screen. AID 449739. 4% of 100,000 active. Cav3.2-expressing cells, Fluo-4 calcium fluorescence FDSS; active compounds read low. O95180. B-score at 10 µM;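 active = single-dose well whose peak fluorescence ratio is a statistical outlier from its plate by either plate-standardised score or position-corrected B-score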
# * = called active by the depositor; . = no result given.
SMILES,CYP2C19 inh,CYP2C9 inhib,CYP2C19 act,CYP2C9 activ,Cav32 inh
O=S(=O)(c1cccs1)N1CCN(CC(O)COc2cc(Cl)ccc2Cl)CC1 (stereo not given),46,35,0.5,0.7,-2.6
O=C(CCSc1ccccc1)NCCN1CCOCC1,49,-2,0.5,1,0.086
COc1ccc(N(CC(=O)Nc2nc3ccc(C)cc3s2)S(=O)(=O)c2c(C)nn(C)c2C)cc1,37,48,0.6,0.5,-3
Cc1ccccc1NS(=O)(=O)c1cc(C(=O)NCc2ccco2)ccc1C,37,69*,0.6,0.3,-0.46
CC(=NCCc1ccccc1)C1=C(O)CCC1=O,15,-7,0.8,1.1,1.1
CC(=O)c1cccc(NC(=O)CN(c2ccccc2)S(C)(=O)=O)c1,26,18,0.7,0.8,-0.49
Cc1ccc(N2CCN(C(=O)c3ccccc3F)CC2)c(C)c1,100*,89*,0,0.1,-2.4
CCn1c(SCC(=O)N2CCN(c3cccc(Cl)c3)CC2)nc2ccccc2c1=O,.,.,.,.,-2.7
CC(C)CN(CC(C)C)C(=O)CS(=O)(=O)Cc1ccccc1,62*,33,0.4,0.7,0.46
CCCc1cc(Nc2c(C)n(C)n(-c3ccccc3)c2=O)n2c(nc3ccccc32)c1C#N,6,62*,0.9,0.4,2.8
COC(=O)N1CCN(c2ccc(OC)cc2)CC1,45,-9,0.6,1.1,0.024
Fc1ccc(C2C3=C(Nc4ncnn42)c2ccccc2OC3c2ccncc2)cc1 (stereo not given),93*,77*,0.1,0.2,-2
COC(=O)C1N[C@@H]([C@@H](NC(=O)COc2ccccc2)C(=O)NCc2ccsc2)SC1(C)C (stereo not given in full),.,.,.,.,0.67
Cc1ccc(C2C3CN(C(C)C)CC=C3C(C#N)=C(N)C2(C#N)C#N)cc1 (stereo not given),23,45,0.8,0.5,.
CCn1c(=O)c(C(=O)CN2CC(C)OC(C)C2)c(N)n(Cc2ccccc2)c1=O (stereo not given),4,10,1,0.9,0.13
CCC1CCCCN1CCCNC(=O)c1cn(CC(C)C)c(=O)c2cc(OC)c(OC)cc12 (stereo not given),-14,-1,1.1,1,0.22
CCOC(=O)c1cc2c(nc1N)CC(C)(C)OC2,.,.,.,.,-1.2
CC(=O)c1c(C)nc2nonc2c1N,-5,-9,1,1.1,.
CC(C)CC(OC(=O)c1cccs1)C(=O)NCC1CCCO1 (stereo not given),58*,84*,0.4,0.2,0.3
CC(=O)Nc1nc(SCCCc2ccccc2)n[nH]1,80*,19,0.2,0.8,-1.5
COC(=O)c1nn(-c2ccccc2)nc1-c1nn(-c2ccccc2)nc1C(=O)OC,61*,86*,0.4,0.1,-2
COCCN1CCN(c2cc(-c3ccccc3)nc3cc(-c4cccc(F)c4)nn23)CC1,.,.,.,.,0.27
COc1ccccc1-c1cc(C2CC2)nc(N)c1C#N,80*,-17,0.2,1.2,-0.47
CCCc1cc(C(=O)Nc2sc3c(c2C#N)CCC3)no1,-18,21,1.2,0.8,.
Cc1cc(-c2cccs2)c2c(n1)sc1c(=O)[nH]c(=O)[nH]c12,-22,0,1.2,1,0.96
SMILES,CYP2C19 inh,CYP2C9 inhib,CYP2C19 act,CYP2C9 activ,Cav32 inh
CCn1c(SCC(=O)Nc2nc3ccc(C)cc3s2)nc2c(c1=O)SC(C)C2 (stereo not given),69*,77*,0.3,0.2,-0.46
CSCCOC(=O)c1[nH]c2c(c1C)C(=O)CC(c1ccco1)C2 (stereo not given),5,52*,0.9,0.5,-2.7
CSc1cccc(NC(=O)CSc2ccc(C)cc2)c1,19,-5,0.8,1,-0.4
O=C(CN1CCC(n2nnc3cc(F)ccc32)CC1)NC1CC1,9,5,0.9,1,0.42
CCOC(=O)C1=C(C)NC(C)=C(C(=O)OCC)C1c1ccccc1/C=C/C(=O)OC(C)(C)C,.,.,.,.,-4*
O=C(CCCN1C(=O)c2ccccc2C1=O)Nc1c2c(nc3c1CCC3)CCC2,-4,63*,1,0.4,0.02
CCCCN1C(=O)C(O)(CC(=O)c2c(C)n[nH]c2C)c2cc(Br)ccc21 (stereo not given),81*,30,0.2,0.7,0.37
CC(=O)c1ccc(OC(=O)N(c2ccccc2)c2ccccc2)cc1,56*,70*,0.4,0.3,-1.2
CCOC(=O)C1=C(C)N=C2c3ccccc3C(=O)C2C1c1ccccc1 (stereo not given),17,56*,0.8,0.4,1.8
Cc1ccc(C)c(S(=O)(=O)NCc2ccc(C(=O)N3CCCCC3C)cc2)c1 (stereo not given),57*,-53,0.4,1.5,-1.5
COc1cc(NS(=O)(=O)c2ccc(NC(=O)COc3ccc(C)cc3)cc2)nc(OC)n1,25,82*,0.7,0.2,0.22
Cc1ccccc1NC(=O)Cc1nc(CSc2nnc(C3CCCCC3)n2N)cs1,55*,84*,0.5,0.2,-0.66
COc1ccc(C(=O)N2CCCC(c3nc(-c4cccs4)no3)C2)cc1 (stereo not given),84*,74*,0.2,0.3,-0.1
O=C(CSc1nnc(Cc2cccs2)n1-c1ccccc1)NCc1ccc2c(c1)OCO2,20,59*,0.8,0.4,-4.7*
CCCCn1c(SCC(=O)NCc2ccco2)nc2ccccc2c1=O,65*,52*,0.4,0.5,-2
Nc1ccc(N2CCCCCC2)cc1,64*,22,0.4,0.8,0.71
CCS(=O)(=O)N1CCN(S(=O)(=O)c2ccccc2)CC1,35,22,0.6,0.8,0.38
COc1ccc(-c2ccc(-c3noc(-c4cccs4)n3)c(OC)n2)cc1,13,60*,0.9,0.4,0.36
Cn1c(=O)c2nc(-c3ccccc3)oc2c2ccccc21,5,-47,0.9,1.5,-1.9
Nc1[nH]n2c(=O)c3c(nc2c1N=Nc1ccccc1)CCCC3,5,34,0.9,0.7,-9.6*
Cc1nc2c(c3c1[nH]c1ccccc13)C(=O)CC(C)(C)C2,39,-183,0.6,2.8*,-0.61
CSc1nccn1CC(=O)Nc1ccc(F)cc1,63*,7,0.4,0.9,0.0089
CC(=O)N[C@H](Cc1c[nH]c2ccccc12)C(=O)O,.,.,.,.,-0.093
COC(=O)c1cc(CSc2nnc(-c3ccccc3)c(-c3ccccc3)n2)oc1C,12,53*,0.9,0.5,-1.2
Cc1cc(C)nc(-n2nc(C)cc2NC(=O)CN2CCCC(C)C2)n1 (stereo not given),36,48,0.6,0.5,0.027
COc1ccc(/C=N/NS(=O)(=O)c2ccccc2)cc1OC(=O)c1ccc(C)cc1,44,89*,0.6,0.1,.
CCOC(=O)N1CCN(C(=O)CS(=O)(=O)c2cn(Cc3cccc(F)c3)c3ccccc23)CC1,-8,9,1.1,0.9,-2
CCN(CC)S(=O)(=O)c1ccc2c(c1)nc(SCC(=O)N1CCCCCC1)n2-c1ccc(OC)cc1,14,81*,0.9,0.2,-1.9
C/C(Cl)=C/CN1C(=O)C2C3C=CC(C3)C2C1=O (stereo not given),73*,29,0.3,0.7,0.26
